Experimental data: PMC7862700, “An all-to-all approach to the identification of sequence-specific readers for epigenetic DNA modifications on cytosine”

Experiments:
Assay in all cases: DAPPL (digital affinity profiling via proximity ligation, sequencing); 10 mM Tris-HCl pH 7.5, 50 mM NaCl, 1 mM DTT, 4% glycerol, room temperature, 30 min; GST-TFs on glutathione beads, 16-mer random dsDNA library, 0.1% formaldehyde crosslink after washing; high values mean tight binding
Conditions in all cases: protein: recombinant; tags: N-terminal GST; dsDNA, one strand shown
FEV = biological target: T1, FEV (Homo sapiens, UniProt Q99581 1-238)
T1 sequence: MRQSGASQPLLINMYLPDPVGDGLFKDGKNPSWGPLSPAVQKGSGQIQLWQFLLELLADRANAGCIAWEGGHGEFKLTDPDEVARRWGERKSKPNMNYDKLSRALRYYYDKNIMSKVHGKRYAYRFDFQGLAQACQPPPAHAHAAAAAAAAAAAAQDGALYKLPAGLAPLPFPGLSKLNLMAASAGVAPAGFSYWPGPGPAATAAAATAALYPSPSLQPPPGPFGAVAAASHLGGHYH
Method in brief: (§1)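 In yeast, human transcription factors were expressed with a GST fusion, then pulled down on glutathione beads and given DNA barcodes. Pooled with a tag-only sample, they were exposed to 200 nmole of a 16-mer random double-stranded DNA library (Tris/NaCl/DTT/glycerol buffer, room temperature, 30 min), washed, crosslinked with 0.1% formaldehyde, proximity-ligated using BsaI/T4 ligase for 1 h at 37 °C, PCR-amplified and read on an Illumina NextSeq500. Each hexamer's frequency of reads for a factor, divided by the matching frequency for the tag-only sample, gives the binding signal.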

ETV5 = ETV5 (Homo sapiens, UniProt P41161 1-510)
Method in brief: as §1

SPIC = biological target: T2, SPIC (Homo sapiens, UniProt Q8N5J4 1-248)
T2 sequence: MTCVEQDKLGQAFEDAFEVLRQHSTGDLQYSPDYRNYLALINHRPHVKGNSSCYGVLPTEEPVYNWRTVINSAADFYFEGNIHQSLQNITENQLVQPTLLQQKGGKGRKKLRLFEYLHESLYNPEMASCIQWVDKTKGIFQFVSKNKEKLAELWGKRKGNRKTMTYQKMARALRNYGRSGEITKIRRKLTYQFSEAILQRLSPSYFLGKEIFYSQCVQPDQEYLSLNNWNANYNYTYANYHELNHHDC
Method in brief: as §1

ELF4 = ELF4 (Homo sapiens, UniProt Q99607 1-663)
Method in brief: as §1

ELK4 = biological target: T3, ELK4 (Homo sapiens, UniProt P28324-2 1-405)
T3 sequence: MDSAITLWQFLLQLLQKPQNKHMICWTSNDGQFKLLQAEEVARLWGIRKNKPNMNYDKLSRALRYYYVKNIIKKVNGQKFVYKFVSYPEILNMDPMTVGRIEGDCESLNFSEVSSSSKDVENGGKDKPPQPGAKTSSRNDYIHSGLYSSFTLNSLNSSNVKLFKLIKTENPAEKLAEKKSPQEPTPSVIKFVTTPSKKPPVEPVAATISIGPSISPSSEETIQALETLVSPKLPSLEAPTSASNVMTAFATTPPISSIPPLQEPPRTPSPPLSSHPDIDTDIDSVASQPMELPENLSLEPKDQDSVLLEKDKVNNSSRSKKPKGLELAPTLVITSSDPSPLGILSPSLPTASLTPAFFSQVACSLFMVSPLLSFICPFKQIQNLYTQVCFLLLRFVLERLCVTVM
Method in brief: as §1

ETV2 = biological target: T4, ETV2 (Homo sapiens, UniProt O00321 1-342)
T4 sequence: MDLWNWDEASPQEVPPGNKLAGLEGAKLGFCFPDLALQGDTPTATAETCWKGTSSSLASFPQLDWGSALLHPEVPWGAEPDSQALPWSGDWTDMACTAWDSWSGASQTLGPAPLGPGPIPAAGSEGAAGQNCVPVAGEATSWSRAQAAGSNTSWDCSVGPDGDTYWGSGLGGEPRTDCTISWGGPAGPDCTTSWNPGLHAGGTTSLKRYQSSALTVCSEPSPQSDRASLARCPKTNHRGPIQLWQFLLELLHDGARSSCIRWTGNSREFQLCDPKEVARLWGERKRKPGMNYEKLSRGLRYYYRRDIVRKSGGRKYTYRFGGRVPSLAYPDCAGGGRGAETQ
Method in brief: as §1

ETV1 = ETV1 (Homo sapiens, UniProt P50549 1-477)
Method in brief: as §1

ERF = biological target: T5, ERF (Homo sapiens, UniProt P50548 1-548)
T5 sequence: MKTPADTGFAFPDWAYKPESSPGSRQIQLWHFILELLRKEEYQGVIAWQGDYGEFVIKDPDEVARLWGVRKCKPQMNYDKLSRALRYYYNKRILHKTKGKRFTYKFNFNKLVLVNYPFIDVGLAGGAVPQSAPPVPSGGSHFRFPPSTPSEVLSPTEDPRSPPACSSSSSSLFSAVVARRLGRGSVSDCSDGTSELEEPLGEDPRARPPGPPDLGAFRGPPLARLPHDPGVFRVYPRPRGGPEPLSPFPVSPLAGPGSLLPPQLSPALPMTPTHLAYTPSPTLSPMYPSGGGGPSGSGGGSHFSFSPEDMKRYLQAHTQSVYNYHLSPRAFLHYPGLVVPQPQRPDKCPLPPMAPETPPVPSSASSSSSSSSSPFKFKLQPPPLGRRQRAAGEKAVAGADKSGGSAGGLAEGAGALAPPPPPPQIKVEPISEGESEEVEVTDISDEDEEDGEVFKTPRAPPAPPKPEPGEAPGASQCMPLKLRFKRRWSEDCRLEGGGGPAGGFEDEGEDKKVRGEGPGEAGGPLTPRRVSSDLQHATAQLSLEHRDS
Method in brief: as §1

ETV3L = biological target: T6, ETV3L (Homo sapiens, UniProt Q6ZN32 1-361)
T6 sequence: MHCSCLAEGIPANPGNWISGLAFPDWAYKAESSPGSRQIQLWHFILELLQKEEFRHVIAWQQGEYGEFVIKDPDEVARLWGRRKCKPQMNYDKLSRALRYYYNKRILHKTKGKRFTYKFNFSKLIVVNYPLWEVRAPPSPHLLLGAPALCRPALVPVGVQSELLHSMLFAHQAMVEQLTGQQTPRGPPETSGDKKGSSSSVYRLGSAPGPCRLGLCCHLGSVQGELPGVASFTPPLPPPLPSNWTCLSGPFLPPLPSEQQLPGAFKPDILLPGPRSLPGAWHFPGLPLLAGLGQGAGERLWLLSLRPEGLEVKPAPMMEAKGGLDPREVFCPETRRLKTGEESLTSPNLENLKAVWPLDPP
Method in brief: as §1

ETS2 = biological target: T7, ETS2 (Homo sapiens, UniProt P15036 1-469)
T7 sequence: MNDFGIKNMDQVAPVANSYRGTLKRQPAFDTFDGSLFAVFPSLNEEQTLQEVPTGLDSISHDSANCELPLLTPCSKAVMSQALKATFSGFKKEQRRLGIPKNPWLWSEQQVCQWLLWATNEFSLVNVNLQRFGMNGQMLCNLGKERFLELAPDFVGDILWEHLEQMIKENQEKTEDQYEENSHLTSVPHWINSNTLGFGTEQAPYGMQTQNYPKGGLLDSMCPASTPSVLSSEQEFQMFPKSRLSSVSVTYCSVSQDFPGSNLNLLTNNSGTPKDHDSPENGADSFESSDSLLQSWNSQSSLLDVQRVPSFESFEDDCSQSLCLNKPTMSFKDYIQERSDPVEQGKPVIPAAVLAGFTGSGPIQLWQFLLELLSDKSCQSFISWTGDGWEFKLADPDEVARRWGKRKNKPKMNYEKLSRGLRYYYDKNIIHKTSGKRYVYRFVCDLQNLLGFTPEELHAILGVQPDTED
Method in brief: as §1

SPDEF = biological target: T8, SPDEF (Homo sapiens, UniProt O95238 1-335)
T8 sequence: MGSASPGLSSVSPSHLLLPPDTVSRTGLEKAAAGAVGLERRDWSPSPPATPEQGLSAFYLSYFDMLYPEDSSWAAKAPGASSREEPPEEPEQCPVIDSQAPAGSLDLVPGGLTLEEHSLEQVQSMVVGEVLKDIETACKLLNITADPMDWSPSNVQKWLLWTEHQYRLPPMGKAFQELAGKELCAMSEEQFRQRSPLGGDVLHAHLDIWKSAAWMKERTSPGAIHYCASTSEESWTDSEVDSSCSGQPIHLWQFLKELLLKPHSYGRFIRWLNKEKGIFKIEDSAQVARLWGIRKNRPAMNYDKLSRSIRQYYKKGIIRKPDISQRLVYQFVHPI
Method in brief: as §1

ETV7 = biological target: T9, ETV7 (Homo sapiens, UniProt Q9Y603 1-341)
T9 sequence: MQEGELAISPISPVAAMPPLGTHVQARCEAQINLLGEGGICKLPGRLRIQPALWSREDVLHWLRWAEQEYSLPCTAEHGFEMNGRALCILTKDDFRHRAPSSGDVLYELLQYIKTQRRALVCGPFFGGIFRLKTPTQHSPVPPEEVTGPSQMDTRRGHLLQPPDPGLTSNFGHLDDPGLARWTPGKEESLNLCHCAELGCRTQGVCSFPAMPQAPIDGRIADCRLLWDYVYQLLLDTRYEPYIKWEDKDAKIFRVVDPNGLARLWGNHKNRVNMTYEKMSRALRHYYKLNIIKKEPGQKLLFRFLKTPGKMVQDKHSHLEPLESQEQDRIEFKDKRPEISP
Method in brief: as §1

ELF5 = biological target: T10, ELF5 (Homo sapiens, UniProt Q9UKW6-2 1-255)
T10 sequence: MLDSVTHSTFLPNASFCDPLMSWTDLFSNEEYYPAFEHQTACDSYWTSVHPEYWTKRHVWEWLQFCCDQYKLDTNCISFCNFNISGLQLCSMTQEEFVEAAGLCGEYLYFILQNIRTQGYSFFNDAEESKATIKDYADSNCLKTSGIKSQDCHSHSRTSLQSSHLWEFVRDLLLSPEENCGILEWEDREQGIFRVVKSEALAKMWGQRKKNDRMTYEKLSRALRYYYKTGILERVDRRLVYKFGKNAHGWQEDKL
Method in brief: as §1

ETV3 = biological target: T11, ETV3 (Homo sapiens, UniProt P41162-2 1-143)
T11 sequence: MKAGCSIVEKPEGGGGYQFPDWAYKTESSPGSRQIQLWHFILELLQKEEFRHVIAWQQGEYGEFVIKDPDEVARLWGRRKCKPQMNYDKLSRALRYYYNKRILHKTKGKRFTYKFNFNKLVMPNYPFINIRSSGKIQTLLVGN
Method in brief: as §1

ETV6 = ETV6 (Homo sapiens, UniProt P41212 1-452)
Method in brief: as §1

ELF3 = biological target: T12, ELF3 (Homo sapiens, UniProt P78545 1-371)
T12 sequence: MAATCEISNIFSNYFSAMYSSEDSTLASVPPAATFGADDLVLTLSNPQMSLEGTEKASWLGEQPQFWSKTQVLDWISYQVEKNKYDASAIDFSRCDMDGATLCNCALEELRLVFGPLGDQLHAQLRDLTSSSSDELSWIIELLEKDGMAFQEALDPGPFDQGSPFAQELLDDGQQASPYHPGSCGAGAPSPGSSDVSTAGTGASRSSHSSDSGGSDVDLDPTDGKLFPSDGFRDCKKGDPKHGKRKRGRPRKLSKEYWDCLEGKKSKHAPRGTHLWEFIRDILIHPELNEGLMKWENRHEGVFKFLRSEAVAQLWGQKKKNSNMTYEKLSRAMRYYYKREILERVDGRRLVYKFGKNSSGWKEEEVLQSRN
Method in brief: as §1

ELF4, sequence (Q99607 whole entry): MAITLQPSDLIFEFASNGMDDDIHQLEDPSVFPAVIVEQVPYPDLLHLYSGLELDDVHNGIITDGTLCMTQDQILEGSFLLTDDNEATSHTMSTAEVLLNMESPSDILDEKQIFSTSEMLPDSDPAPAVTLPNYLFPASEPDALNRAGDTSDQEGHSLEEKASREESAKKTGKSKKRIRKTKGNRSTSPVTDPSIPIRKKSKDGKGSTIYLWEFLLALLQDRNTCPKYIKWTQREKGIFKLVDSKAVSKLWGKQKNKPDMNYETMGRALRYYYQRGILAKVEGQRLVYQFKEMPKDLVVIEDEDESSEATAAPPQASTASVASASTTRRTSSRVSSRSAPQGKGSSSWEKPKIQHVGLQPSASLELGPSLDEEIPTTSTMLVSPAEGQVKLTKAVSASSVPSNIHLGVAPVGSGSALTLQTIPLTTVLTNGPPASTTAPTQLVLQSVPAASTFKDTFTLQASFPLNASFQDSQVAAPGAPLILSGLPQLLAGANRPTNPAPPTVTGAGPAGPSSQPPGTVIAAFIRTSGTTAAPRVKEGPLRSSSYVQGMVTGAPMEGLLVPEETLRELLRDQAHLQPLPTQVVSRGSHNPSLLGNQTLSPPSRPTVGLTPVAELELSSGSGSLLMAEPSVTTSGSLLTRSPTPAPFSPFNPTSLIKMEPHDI
ETV5, sequence (P41161 whole entry): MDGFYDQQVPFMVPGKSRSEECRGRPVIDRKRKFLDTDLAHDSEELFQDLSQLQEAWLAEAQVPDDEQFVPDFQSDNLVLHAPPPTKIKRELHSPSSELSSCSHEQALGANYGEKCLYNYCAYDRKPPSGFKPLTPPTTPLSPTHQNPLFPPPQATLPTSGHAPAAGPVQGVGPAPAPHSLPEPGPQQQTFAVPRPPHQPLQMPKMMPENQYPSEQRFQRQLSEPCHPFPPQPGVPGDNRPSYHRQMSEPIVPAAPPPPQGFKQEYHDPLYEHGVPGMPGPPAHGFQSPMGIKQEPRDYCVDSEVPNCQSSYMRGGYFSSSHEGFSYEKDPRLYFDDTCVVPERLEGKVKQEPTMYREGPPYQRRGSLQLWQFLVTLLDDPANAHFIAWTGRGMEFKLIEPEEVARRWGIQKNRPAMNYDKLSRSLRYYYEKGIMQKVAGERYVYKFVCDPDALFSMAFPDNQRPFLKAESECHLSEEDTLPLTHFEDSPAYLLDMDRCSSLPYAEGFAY
ETV1, sequence (P50549 whole entry): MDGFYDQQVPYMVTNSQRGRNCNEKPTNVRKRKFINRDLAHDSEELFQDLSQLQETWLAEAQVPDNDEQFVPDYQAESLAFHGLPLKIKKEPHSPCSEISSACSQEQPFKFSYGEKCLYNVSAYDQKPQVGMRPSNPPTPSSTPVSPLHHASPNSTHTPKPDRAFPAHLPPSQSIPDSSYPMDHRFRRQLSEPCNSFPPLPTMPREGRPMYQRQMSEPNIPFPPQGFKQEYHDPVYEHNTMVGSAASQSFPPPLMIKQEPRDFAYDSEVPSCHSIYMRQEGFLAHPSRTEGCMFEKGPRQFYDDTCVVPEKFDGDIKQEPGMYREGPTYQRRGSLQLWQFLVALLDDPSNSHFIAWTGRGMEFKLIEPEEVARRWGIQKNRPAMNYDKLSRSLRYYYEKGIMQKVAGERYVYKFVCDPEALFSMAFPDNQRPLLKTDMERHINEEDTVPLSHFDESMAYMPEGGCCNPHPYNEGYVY
ETV6, sequence (P41212 whole entry): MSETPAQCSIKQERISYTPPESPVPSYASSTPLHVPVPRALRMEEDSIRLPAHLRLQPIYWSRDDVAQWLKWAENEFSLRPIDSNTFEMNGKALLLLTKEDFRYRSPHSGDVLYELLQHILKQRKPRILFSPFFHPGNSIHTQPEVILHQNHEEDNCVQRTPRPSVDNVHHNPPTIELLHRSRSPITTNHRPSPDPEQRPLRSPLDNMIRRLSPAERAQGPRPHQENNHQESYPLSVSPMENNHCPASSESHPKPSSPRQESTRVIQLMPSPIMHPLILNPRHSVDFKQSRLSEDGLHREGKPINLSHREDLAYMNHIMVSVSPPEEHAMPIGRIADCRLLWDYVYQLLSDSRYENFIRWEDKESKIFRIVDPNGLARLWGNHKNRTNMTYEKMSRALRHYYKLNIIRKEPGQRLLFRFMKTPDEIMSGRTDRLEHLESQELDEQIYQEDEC

Row | Sequence | binding signal (FEV) | binding signal (ETV5) | binding signal (SPIC) | binding signal (ELF4) | binding signal (ELK4) | binding signal (ETV2) | binding signal (ETV1) | binding signal (ERF) | binding signal (ETV3L) | binding signal (ETS2) | binding signal (SPDEF) | binding signal (ETV7) | binding signal (ELF5) | binding signal (ETV3) | binding signal (ETV6) | binding signal (ELF3)
1 | ATGTGT | 1.02 fold enrichment (6-mer frequency, TF over GST control) | 1.16 fold enrichment (6-mer frequency, TF over GST control) | 1.17 fold enrichment (6-mer frequency, TF over GST control) | 1.08 fold enrichment (6-mer frequency, TF over GST control) | 1.05 fold enrichment (6-mer frequency, TF over GST control) | 1.11 fold enrichment (6-mer frequency, TF over GST control) | 1.18 fold enrichment (6-mer frequency, TF over GST control) | 1.15 fold enrichment (6-mer frequency, TF over GST control) | 1.1 fold enrichment (6-mer frequency, TF over GST control) | 1.17 fold enrichment (6-mer frequency, TF over GST control) | 1.23 fold enrichment (6-mer frequency, TF over GST control) | 1.09 fold enrichment (6-mer frequency, TF over GST control) | 1.04 fold enrichment (6-mer frequency, TF over GST control) | 1.01 fold enrichment (6-mer frequency, TF over GST control) | 1.12 fold enrichment (6-mer frequency, TF over GST control) | 
2 | GCCAAT | 1.03 fold enrichment (6-mer frequency, TF over GST control) | 1.09 fold enrichment (6-mer frequency, TF over GST control) | 1.05 fold enrichment (6-mer frequency, TF over GST control) | 1.12 fold enrichment (6-mer frequency, TF over GST control) | 1.01 fold enrichment (6-mer frequency, TF over GST control) |  | 1.13 fold enrichment (6-mer frequency, TF over GST control) | 1.11 fold enrichment (6-mer frequency, TF over GST control) | 1.05 fold enrichment (6-mer frequency, TF over GST control) | 1.06 fold enrichment (6-mer frequency, TF over GST control) | 1.07 fold enrichment (6-mer frequency, TF over GST control) | 1.06 fold enrichment (6-mer frequency, TF over GST control) |  | 1.1 fold enrichment (6-mer frequency, TF over GST control) |  | 1.2 fold enrichment (6-mer frequency, TF over GST control)
